{"source": "the supplement of paper PMC8728848", "test_in_all_cases": "glycan array binding signal (z-score within array); higher = stronger binding", "details_in_all_cases": "glycan notation: IUPAC condensed, linker removed", "key": {"[1]": {"target": "Fuc(a1-2)Gal(b1-3)GlcNAc(b1-3)Gal(b1-4)Glc", "in_short": "(§1)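 The Consortium for Functional Glycomics database supplied 3228 glycan arrays, of which those lacking an available protein sequence were dropped. The binding signal, a within-array Z-score, was averaged across arrays of the same protein sequence and across linkers. Negative scores can be read as non-binding.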"}, "[2]": {"target": "Fuc(a1-2)Gal(b1-3)GlcNAc(b1-3)[Gal(b1-4)GlcNAc(b1-6)]Gal(b1-4)Glc", "in_short": "as §1"}, "[3]": {"target": "Fuc(a1-2)Gal(b1-3)[Fuc(a1-4)]GlcNAc(b1-2)Man(a1-3)[Fuc(a1-2)Gal(b1-3)[Fuc(a1-4)]GlcNAc(b1-2)Man(a1-3)]Man(b1-4)GlcNAc(b1-4)GlcNAc", "in_short": "as §1"}, "[4]": {"target": "Fuc(a1-2)Gal(b1-4)GlcNAc(b1-3)Gal(b1-4)GlcNAc", "in_short": "as §1"}, "[5]": {"target": "Fuc(a1-2)Gal(b1-4)[Fuc(a1-3)]GlcNAc(b1-3)GalNAc", "in_short": "as §1"}, "Fuc(a1-2)Gal6S(b1-4)Glc": {"target": "Fuc(a1-2)Gal6S(b1-4)Glc", "in_short": "as §1"}, "[6]": {"target": "Fuc(a1-2)Gal6S(b1-4)Glc6S", "in_short": "as §1"}, "[7]": {"target": "Fuc(a1-2)[Gal(a1-3)]Gal(b1-3)GlcNAc", "in_short": "as §1"}, "[8]": {"target": "Fuc(a1-2)[GalNAc(a1-3)]Gal(b1-4)[Fuc(a1-3)]GlcNAc(b1-3)GalNAc", "in_short": "as §1"}, "[9]": {"target": "Fuc(a1-3)[GalNAc(b1-4)]GlcNAc", "in_short": "as §1"}, "Gal(b1-3)Gal(b1-4)GlcNAc": {"target": "Gal(b1-3)Gal(b1-4)GlcNAc", "in_short": "as §1"}, "[10]": {"target": "Gal(b1-3)Gal(b1-4)GlcNAc(b1-2)Man(a1-3)[Gal(b1-3)Gal(b1-4)GlcNAc(b1-2)Man(a1-6)]Man(b1-4)GlcNAc(b1-4)GlcNAc", "in_short": "as §1"}, "[11]": {"target": "Gal(b1-3)GlcNAc(a1-6)Gal(b1-4)GlcNAc", "in_short": "as §1"}, "[12]": {"target": "Gal(b1-3)GlcNAc(b1-3)Gal(b1-4)GlcNAc(b1-2)[Gal(b1-3)GlcNAc(b1-3)Gal(b1-4)GlcNAc(b1-6)]Man(a1-6)[Gal(b1-3)GlcNAc(b1-3)Gal(b1-4)GlcNAc(b1-2)Man(a1-3)]Man(b1-4)GlcNAc(b1-4)[Fuc(a1-6)]GlcNAc", "in_short": "as §1"}, "[13]": {"target": "Gal(b1-3)GlcNAc(b1-3)Gal(b1-4)GlcNAc(b1-3)Gal(b1-4)GlcNAc(b1-2)[Gal(b1-3)GlcNAc(b1-3)Gal(b1-4)GlcNAc(b1-3)Gal(b1-4)GlcNAc(b1-6)]Man(a1-6)[Gal(b1-3)GlcNAc(b1-3)Gal(b1-4)GlcNAc(b1-3)Gal(b1-4)GlcNAc(b1-2)Man(a1-3)]Man(b1-4)GlcNAc(b1-4)[Fuc(a1-6)]GlcNAc", "in_short": "as §1"}, "[14]": {"target": "Gal(b1-3)GlcNAc(b1-6)GalNAc", "in_short": "as §1"}, "[15]": {"target": "Gal(b1-3)[GlcNAc(b1-6)]GalNAc", "in_short": "as §1"}, "[16]": {"target": "Gal(b1-3)[Neu5Ac(a2-6)]GalNAc", "in_short": "as §1"}, "[17]": {"target": "Gal(b1-3)[Neu5Ac(b2-6)]GalNAc", "in_short": "as §1"}, "[18]": {"target": "Gal(b1-4)GlcNAc(b1-2)[Gal(b1-4)GlcNAc(b1-4)]Man(a1-3)[Gal(b1-4)GlcNAc(b1-2)[Gal(b1-4)GlcNAc(b1-6)]Man(a1-6)]Man(b1-4)GlcNAc(b1-4)GlcNAc", "in_short": "as §1"}, "[19]": {"target": "Gal(b1-4)GlcNAc(b1-2)[Gal(b1-4)GlcNAc(b1-4)]Man(a1-3)[GlcNAc(b1-4)][Gal(b1-4)GlcNAc(b1-2)Man(a1-6)]Man(b1-4)GlcNAc(b1-4)GlcNAc", "in_short": "as §1"}, "[20]": {"target": "Gal(b1-4)GlcNAc(b1-3)Gal(b1-4)GlcNAc(b1-2)Man(a1-3)[Gal(b1-4)GlcNAc(b1-3)Gal(b1-4)GlcNAc(b1-2)Man(a1-6)]Man(b1-4)GlcNAc(b1-4)GlcNAc", "in_short": "as §1"}, "[21]": {"target": "Gal(b1-4)GlcNAc(b1-3)Gal(b1-4)GlcNAc(b1-2)Man(a1-3)[Gal(b1-4)GlcNAc(b1-3)Gal(b1-4)GlcNAc(b1-2)Man(a1-6)]Man(b1-4)GlcNAc(b1-4)[Fuc(a1-6)]GlcNAc", "in_short": "as §1"}, "[22]": {"target": "Gal(b1-4)GlcNAc(b1-3)Gal(b1-4)GlcNAc(b1-2)[Gal(b1-4)GlcNAc(b1-3)Gal(b1-4)GlcNAc(b1-6)]Man(a1-6)[Gal(b1-4)GlcNAc(b1-3)Gal(b1-4)GlcNAc(b1-2)Man(a1-3)]Man(b1-4)GlcNAc(b1-4)[Fuc(a1-6)]GlcNAc", "in_short": "as §1"}, "[23]": {"target": "Gal(b1-4)GlcNAc(b1-3)Gal(b1-4)GlcNAc(b1-3)GalNAc", "in_short": "as §1"}, "[24]": {"target": "Gal(b1-4)GlcNAc(b1-6)[Gal(b1-3)]GalNAc", "in_short": "as §1"}, "Gal(b1-6)Gal": {"target": "Gal(b1-6)Gal", "in_short": "as §1"}, "Gal3S(b1-4)GlcNAc": {"target": "Gal3S(b1-4)GlcNAc", "in_short": "as §1"}, "[25]": {"target": "Gal3S(b1-4)[Fuc(a1-3)]Glc", "in_short": "as §1"}, "GalNAc(a1-3)GalNAc": {"target": "GalNAc(a1-3)GalNAc", "in_short": "as §1"}}, "note": "About 410 targets per protein were measured; listed, in parts, are those with the strongest signals and a random draw of the rest.", "data": [{"binder": "GST-Gap1 (Streptococcus parasanguinis), A1C3L5 (protein) MFYFVPSWYNGQRQWYYDTPWWFRVKNRMTFDDSVNQVKMFLQGQEEIGLMILNYQPQLRYFLHKQNIFGIYYWSFFDDIQNITRSYTKIIHLKDLNWPEGCEFLYSPFAVVVRLKGEIFAIVNYAEDGNLHSVSFQKNGKVTKDYIFDDRGFLSSILYYDIDERPLYQDYLNINGVWQVREFLKKENDPTPILMINDFSDQTFSKKYYNGWEELIKERLAIFQNNHVENEDVFVLASDTQHNQLVSSIFKEHRKIYSFFGNRFNLENLGQDRISINDATFLVVDTEKNEELLRKTCENLVFKSIPIVRLSPFDSRLRLGHSQTVKEQIIYFHIDNIELDELYSVIAIILELMTLHLDIELRIVTFRQDFQLDLLKTWIIDFIKTNHFEDLLFKQISEGENEIEDEGEIELSRIAMECFTNENQIIKCLDTARLVIDLGIEPDLYTQIASISAGIPQINRVSSDYVIHQKNGLVISDISKLSSAIEFYFDGLFNWNEALIYAVRKMSDYTSGKILKQWKGMLKKK", "values": [{"measurement": "glycan array binding signal (z-score)", "setting": "[1]", "result": -0.291}, {"measurement": "glycan array binding signal (z-score)", "setting": "[2]", "result": 0.111}, {"measurement": "glycan array binding signal (z-score)", "setting": "[3]", "result": 0.383}, {"measurement": "glycan array binding signal (z-score)", "setting": "[4]", "result": -0.608}, {"measurement": "glycan array binding signal (z-score)", "setting": "[5]", "result": 1.32}, {"measurement": "glycan array binding signal (z-score)", "setting": "Fuc(a1-2)Gal6S(b1-4)Glc", "result": -0.647}, {"measurement": "glycan array binding signal (z-score)", "setting": "[6]", "result": -0.485}, {"measurement": "glycan array binding signal (z-score)", "setting": "[7]", "result": 0.152}, {"measurement": "glycan array binding signal (z-score)", "setting": "[8]", "result": 0.024}, {"measurement": "glycan array binding signal (z-score)", "setting": "[9]", "result": 0.035}, {"measurement": "glycan array binding signal (z-score)", "setting": "Gal(b1-3)Gal(b1-4)GlcNAc", "result": 0.416}, {"measurement": "glycan array binding signal (z-score)", "setting": "[10]", "result": 13.5}, {"measurement": "glycan array binding signal (z-score)", "setting": "[11]", "result": -0.654}, {"measurement": "glycan array binding signal (z-score)", "setting": "[12]", "result": 2.25}, {"measurement": "glycan array binding signal (z-score)", "setting": "[13]", "result": 3.43}, {"measurement": "glycan array binding signal (z-score)", "setting": "[14]", "result": 0.494}, {"measurement": "glycan array binding signal (z-score)", "setting": "[15]", "result": -0.334}, {"measurement": "glycan array binding signal (z-score)", "setting": "[16]", "result": 0.3}, {"measurement": "glycan array binding signal (z-score)", "setting": "[17]", "result": -0.046}, {"measurement": "glycan array binding signal (z-score)", "setting": "[18]", "result": -0.809}, {"measurement": "glycan array binding signal (z-score)", "setting": "[19]", "result": 0.833}, {"measurement": "glycan array binding signal (z-score)", "setting": "[20]", "result": 4.81}, {"measurement": "glycan array binding signal (z-score)", "setting": "[21]", "result": 1.2}, {"measurement": "glycan array binding signal (z-score)", "setting": "[22]", "result": 2.87}, {"measurement": "glycan array binding signal (z-score)", "setting": "[23]", "result": 2.15}, {"measurement": "glycan array binding signal (z-score)", "setting": "[24]", "result": 0.095}, {"measurement": "glycan array binding signal (z-score)", "setting": "Gal(b1-6)Gal", "result": 0.538}, {"measurement": "glycan array binding signal (z-score)", "setting": "Gal3S(b1-4)GlcNAc", "result": 0.12}, {"measurement": "glycan array binding signal (z-score)", "setting": "[25]", "result": -0.553}, {"measurement": "glycan array binding signal (z-score)", "setting": "GalNAc(a1-3)GalNAc", "result": -0.202}]}]}
